Laboratory results as given in PubChem BioAssay AID956 (National Center for Advancing Translational Sciences (NCATS), 2007).
The other results are listed elsewhere or left out. A call without a number means that no potency is given here. Results filed as inconclusive are left out. Active and inactive are the calls of the source. Calls come from the whole dose curve.

Biological target: Amyloid-beta precursor protein (Homo sapiens) (UniProt P05067)
Experiment: Beta amyloid ThS binding assay
Settings: Abeta1-42 fibrillization, thioflavin S fluorescence, overnight 37 C
Description: NIH Molecular Libraries Screening Centers Network [MLSCN] NIH Chemical Genomics Center [NCGC] MLSCN Grant: 1 X01 MH079825-01 Assay Provider: Jeffrey A. Kuret, Ohio State University NCGC Assay Overview: Alzheimer disease is characterized by the accumulation of proteinacious aggregates comprised of tau and beta-amyloid. The protein components of each lesion can be induced to form filaments under experimentally tractable times when incubated in vitro with anionic inducers such as alkyl sulfate detergents or fatty acids. […] Here we describe the in vitro fibrillization of beta-amyloid 1-42 (Abeta1-42). Abeta1-42 proteins were induced to form filaments by incubation overnight at 37 C in the presence of arachidonic acid. […] Small molecules capable of ThS displacement or antagonizing fibrillization result in a decrease in ThS fluorescence, allowing determination of binding affinities for molecules screened.
NCGC Assay Protocol Summary Human Beta amyloid peptide 1-42 (American Peptide Co., Sunnyvale, CA) was resuspended in hexafluoroisopropanol (by vortexing in a glass vial) to a final concentration of 1 mM. […] Fluorescence (ex = 440 nm; em = 485 nm) was measured after brief shaking (10 s) in a FlexStation plate reader (Molecular Devices, Sunnyvale, CA) operated at sensitivity 10, automatic PMT. […]

Chain of Amyloid-beta precursor protein (Homo sapiens) (P05067 whole entry, looked up): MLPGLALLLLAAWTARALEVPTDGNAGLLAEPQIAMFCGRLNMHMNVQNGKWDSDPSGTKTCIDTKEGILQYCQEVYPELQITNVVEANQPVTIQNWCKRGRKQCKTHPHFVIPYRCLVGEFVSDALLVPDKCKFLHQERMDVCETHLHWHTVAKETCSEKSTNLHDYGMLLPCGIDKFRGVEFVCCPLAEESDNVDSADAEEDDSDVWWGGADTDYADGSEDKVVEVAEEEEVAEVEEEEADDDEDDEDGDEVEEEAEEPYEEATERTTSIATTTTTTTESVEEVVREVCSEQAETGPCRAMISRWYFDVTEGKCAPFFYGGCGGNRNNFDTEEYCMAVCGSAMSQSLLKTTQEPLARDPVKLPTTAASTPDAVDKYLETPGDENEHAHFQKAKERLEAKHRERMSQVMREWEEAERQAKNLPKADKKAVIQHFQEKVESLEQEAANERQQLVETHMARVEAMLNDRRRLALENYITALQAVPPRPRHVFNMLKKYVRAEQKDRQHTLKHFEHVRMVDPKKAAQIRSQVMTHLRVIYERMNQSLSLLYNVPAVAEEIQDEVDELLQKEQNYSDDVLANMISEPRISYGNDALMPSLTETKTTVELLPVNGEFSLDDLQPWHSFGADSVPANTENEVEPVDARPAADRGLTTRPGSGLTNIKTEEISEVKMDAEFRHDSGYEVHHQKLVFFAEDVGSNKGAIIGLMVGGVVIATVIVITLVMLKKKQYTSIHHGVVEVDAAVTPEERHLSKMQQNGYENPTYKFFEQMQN

Structure (SMILES)	Potency	outcome
Oc1ccc(O)c2c(O)cccc12	4.52 µM (active)	–
O=C(CCCCn1c(=O)[nH]c2ccccc2c1=O)NCc1ccc2c(c1)OCO2	–	inactive
